Among the test systems are NCI-H23 lung; NCI-H226 lung; NCI-H322M lung; HOP-62 NSCLC; NCI-H460 lung; HOP-92 NSCLC; NCI-H522 lung; A549/ATCC NSCLC; 786-0 renal; COLO 205 colon; DU-145 prostate; K-562 leukemia; MDA-MB-231 breast; RXF 393 renal; SF-268 CNS; SF-295 CNS; SF-539 CNS; UACC-257 melanoma; M14 melanoma.
What all share (experiment): NCI-60 one-dose screen, 48 h (100 = growth as untreated, 0 = no growth, -100 = all killed)
What all share (details): 10 µM unless noted

This is an account of results in PubChem BioAssay (NCI).

Compounds without any hit were thinned out: in the full panel of roughly 83,000, 20% have a hit.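 How to read the values: 0–100, growth inhibition (40 = 60% inhibited); 0, no net growth; -100 to 0, cell death (-40 = 40% of starting cells died; -100 = all dead).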 Values without a mark were called inactive. The source made the active and inactive calls. How the source made its calls: active means growth percent below 10; inactive means the rest.

Regarding `CC(=O)Oc1ccccc1C(=O)/C=C/c1cccc([N+](=O)[O-])c1`, the growth in the test with NCI-H23 lung was 87.9%; in the test on NCI-H226 lung, 94.2%; in the test on NCI-H322M lung, 99.2%; in the test on HOP-62 NSCLC it was 99.2%; with NCI-H460 lung it was 82.5%; with HOP-92 NSCLC, 69.8%. Moreover, the growth in the test with NCI-H522 lung was 55.9%; in the test with A549/ATCC NSCLC it was 95.6%; with 786-0 renal it was 81.6%; with COLO 205 colon, 86.7%; with DU-145 prostate it was 75%; in the test with K-562 leukemia it was 28.1%. For the same compound, the growth is 85.2% in the test on MDA-MB-231 breast; 60.4% in the test on RXF 393 renal; 62.6% in the test on SF-268 CNS; 68.7% with SF-295 CNS; 80.8% in the test on SF-539 CNS; 103% in the test on UACC-257 melanoma. For the same compound, the growth with M14 melanoma is 96.4%.
Turning to `Cn1c2c(c3ccc(Cl)cc31)-n1cccc1C2=O`, the growth in the test with NCI-H23 lung was 95.2%; with NCI-H226 lung, 99.3%; in the test with NCI-H322M lung, 85.4%; in the test on HOP-62 NSCLC it was 107%; with NCI-H460 lung it was 92.9%; in the test on HOP-92 NSCLC it was 81.8%. The growth was 71.3% in the test with NCI-H522 lung; 75.1% in the test on A549/ATCC NSCLC; 80.9% with 786-0 renal; 90.4% in the test with COLO 205 colon; 88.6% with DU-145 prostate; 107% in the test on K-562 leukemia. The growth in the test on MDA-MB-231 breast is 87.5%; in the test on RXF 393 renal it was 91.8%; in the test with SF-268 CNS, 92.3%; with SF-295 CNS it was 105%; in the test with SF-539 CNS it was 94.7%; in the test on UACC-257 melanoma, 106%. Besides, the growth in the test on M14 melanoma was 109%.
As for `COc1ccc2c(c1)c(-c1nc(-c3c[nH]c4ncccc34)cs1)cn2C`, the growth in the test on NCI-H23 lung was 71.8%; in the test with NCI-H226 lung it was 80.6%; in the test with NCI-H322M lung, 46.6%; in the test with HOP-62 NSCLC it was 90.4%; in the test with NCI-H460 lung it was 40.1%; with HOP-92 NSCLC, 60.7%. In addition, the growth in the test on NCI-H522 lung is 77.9%; in the test on A549/ATCC NSCLC, 81.7%; in the test on 786-0 renal it was 70.1%; in the test with COLO 205 colon, 83.7%; with DU-145 prostate, 72.5%; with K-562 leukemia, 41%. For the same compound, the growth with MDA-MB-231 breast is 55.3%; in the test on RXF 393 renal it was 57.2%; with SF-268 CNS, 97%; in the test with SF-295 CNS, 86%; with SF-539 CNS it was 66.2%; with UACC-257 melanoma, 85.1%. In the test on M14 melanoma, the growth was 63.7%.
Turning to `Cn1cc(-c2csc(-c3cn(C(=O)OC(C)(C)C)c4ccc(Br)cc34)n2)c2cccnc21`, the growth in the test with NCI-H23 lung is 92.2%; in the test on NCI-H226 lung, 101%; in the test with NCI-H322M lung, 88.9%; in the test on HOP-62 NSCLC it was 99.2%; in the test on NCI-H460 lung it was 62.3%; with HOP-92 NSCLC, 98.7%. Moreover, the growth in the test with NCI-H522 lung is 96.3%; in the test on A549/ATCC NSCLC, 78.5%; in the test on 786-0 renal it was 99.9%; in the test on COLO 205 colon, 86%; with DU-145 prostate, 108%; in the test with K-562 leukemia it was 97.6%. For the same compound, the growth in the test with MDA-MB-231 breast was 75.3%; with RXF 393 renal, 88.5%; in the test with SF-268 CNS, 94.7%; with SF-295 CNS it was 79.8%; in the test on SF-539 CNS, 106%; in the test with UACC-257 melanoma, 114%. Besides, the growth in the test with M14 melanoma was 104%.
On to `Cc1cccc2c1NC(=O)[C@@]21[C@H](C(=O)c2ccccc2)[C@]2(C(=O)Nc3ccccc32)[C@H]2CCCN21`, for which the growth was 38.4% [100 µM] in the test with NCI-H23 lung; 13% [100 µM] in the test on NCI-H226 lung; 48.8% [100 µM] with NCI-H322M lung; 4.33% [100 µM] (active) in the test with HOP-62 NSCLC; 12.3% [100 µM] in the test with NCI-H460 lung; -25.2% [100 µM] (active) in the test on HOP-92 NSCLC. Besides, the growth in the test on NCI-H522 lung was 17% [100 µM]; with A549/ATCC NSCLC, 15% [100 µM]; with 786-0 renal, 15.3% [100 µM]; in the test with COLO 205 colon, 33.1% [100 µM]; with DU-145 prostate, 40% [100 µM]; with K-562 leukemia it was 30.4% [100 µM]. Further, the growth was 14.5% [100 µM] in the test with MDA-MB-231 breast; -23.9% [100 µM] (active) in the test with RXF 393 renal; 34.3% [100 µM] with SF-268 CNS; 23.7% [100 µM] with SF-295 CNS; 6.13% [100 µM] (active) in the test with SF-539 CNS; 46.1% [100 µM] in the test on M14 melanoma.
As to `Cn1cc(-c2csc(-c3c[nH]c4ccc(F)cc34)n2)c2cccnc21`, the growth with NCI-H23 lung was 50.4%; in the test on NCI-H226 lung, 59.7%; with NCI-H322M lung, 74.8%; in the test on HOP-62 NSCLC it was 43.2%; with NCI-H460 lung it was 11.4%; in the test on HOP-92 NSCLC it was 71.9%. Besides, the growth in the test on NCI-H522 lung was 12.6%; with A549/ATCC NSCLC, 46.5%; in the test with 786-0 renal, 66.6%; in the test with COLO 205 colon it was 35.6%; in the test on DU-145 prostate it was 61.9%; with K-562 leukemia, 19.8%. Besides, the growth in the test with MDA-MB-231 breast was 50.1%; with RXF 393 renal it was 54.4%; in the test on SF-268 CNS, 51.1%; in the test with SF-295 CNS it was 14.8%; in the test with SF-539 CNS, 31%; in the test on UACC-257 melanoma, 63.4%. In the test with M14 melanoma, the growth was 13.7%.
As for `COCCNC1=C(Cl)C(=O)c2ccccc2C1=O`, the growth is 64.8% in the test with NCI-H23 lung; 95.9% in the test on NCI-H226 lung; 113% in the test with NCI-H322M lung; 117% in the test on HOP-62 NSCLC; 95.4% with NCI-H460 lung; 137% with HOP-92 NSCLC. In addition, the growth was 96.1% in the test with NCI-H522 lung; 88.8% with A549/ATCC NSCLC; 114% in the test with 786-0 renal; 110% in the test with COLO 205 colon; 53.9% with DU-145 prostate; 99.8% with K-562 leukemia. The growth in the test on MDA-MB-231 breast is 99.6%; in the test with RXF 393 renal, 105%; with SF-268 CNS, 95.6%; with SF-295 CNS, 75.1%; in the test on SF-539 CNS, 136%; in the test with UACC-257 melanoma it was 100%. For the same compound, in the test with M14 melanoma, the growth is 96.9%.
Consider `Cc1c(C)c2c(c(C)c1NC(=O)CCCCCCC(=O)O)CCC(C)(CCCC(C)CCCC(C)CCCC(C)C)O2` (stereo not given), for which the growth was 85.7% in the test with NCI-H23 lung; 95.2% in the test on NCI-H226 lung; 91.7% in the test with NCI-H322M lung; 109% with HOP-62 NSCLC; 69.7% with NCI-H460 lung; 82% with HOP-92 NSCLC. The growth with NCI-H522 lung was 52%; with A549/ATCC NSCLC, 20.4%; in the test on 786-0 renal it was 75.2%; in the test on COLO 205 colon, 98.4%; in the test with DU-145 prostate, 86.1%; in the test on K-562 leukemia, 39.2%. For the same compound, the growth in the test on MDA-MB-231 breast was 101%; in the test on RXF 393 renal, 98.9%; in the test with SF-268 CNS it was 78.3%; with SF-295 CNS it was 71.4%; in the test with SF-539 CNS, 89.9%; in the test on UACC-257 melanoma, 95.2%. Moreover, the growth in the test on M14 melanoma was 82.7%.
`Cn1cc(-c2nc(-c3c[nH]c4ncccc34)cs2)c2ccccc21`: the growth was 63.4% in the test on NCI-H23 lung; 85.7% with NCI-H226 lung; 52.6% in the test with NCI-H322M lung; 92.9% in the test on HOP-62 NSCLC; 35.8% in the test on NCI-H460 lung; 42.6% with HOP-92 NSCLC. The growth with NCI-H522 lung was 84%; in the test with A549/ATCC NSCLC it was 90.6%; in the test on 786-0 renal it was 90.5%; in the test with COLO 205 colon, 85.9%; in the test with DU-145 prostate, 99.9%; with K-562 leukemia, 65.5%. Moreover, the growth in the test on MDA-MB-231 breast was 42.9%; in the test with RXF 393 renal, 84.3%; in the test with SF-268 CNS, 99.3%; in the test on SF-295 CNS, 98%; in the test with SF-539 CNS, 99.9%; in the test with UACC-257 melanoma, 95.5%. In addition, the growth with M14 melanoma was 81.1%.
